Structures are written as SMILES.

As a reminder, the inhibition is the relative decrease from the control value, in per cent.

The target in the test is Glucose transporter (Leishmania mexicana) (UniProt O61059). Nature of the test: ST_JUDE_LEISH: Cytotoxicity at 2uM final concentration against transgenic Leishmania Mexicana promastigotes LmGT2 that are glucose transport deficient and complemented with the L. Mexicana glucose transporter 2. Activity is measured by DNA content using SYBR green in vitro. It is filed as functional.
For the molecule `c1ccc2c(CNCCCCCCNCc3c(OCC4CC4)ccc4ccccc34)c(OCC3CC3)ccc2c1`, the inhibition worked out at 37.4%. As for `COc1ccc2nccc([C@@H](O)CN3CCC(NCc4cc5ccccc5o4)CC3)c2c1`, the figure is 5.59%. Take `CC1=C(C(=O)Nc2cc3cn[nH]c3cc2F)C(c2cccc(NS(C)(=O)=O)c2)CC(=O)N1` (centres undefined): the inhibition came to 2.34%. Under `Cc1c(C(=O)C2CC2CN2CCC(N3CCCCC3)CC2)sc2ccccc12` (centres undefined) stands 2.09%; under `CCCCN(CCCC)CCNC(=O)c1cccc(NC(=O)N2CCc3cc(SC)c(C(F)(F)F)cc32)c1`, 2.86%; under `CN(CCc1ccccc1)c1ncc(-c2ccccc2CNCc2ccccc2O)cn1`, 2.23%. As for `Cc1cc(-c2cccc3c(C(=O)N4CCc5cc6nccc(N7CCCN(C)CC7)c6cc54)cccc23)cc(C)n1`, the figure is 1.14%; as for `CCOc1cc2ncnc(Nc3ccc(OCc4ccccc4Br)c(OC)c3)c2cc1OCC`, 2.49%; as for `COc1cccc(CCNc2nc(NCc3ccccc3)c3cc(OC)c(OC)cc3n2)c1`, 1.86%. As to `COc1cc(C)nc2ccc(NC(=O)Nc3cccc4ccccc34)cc12`, the inhibition came out at 3.45%.

In the case of `O=C(NCCCN1CCC(NC(=O)c2ccc(-c3cccnc3)cc2)CC1)c1ccc(Cl)c(Cl)c1`, the inhibition turned out to be 1.63%. Under `COc1ccc(C(=O)N2CCC3(CC2)C(=O)N(CC(=O)NCC2CCCCC2)CN3c2ccccc2)c(OC)c1` stands 3.99%; under `O=C(c1cc(-c2cccs2)n[nH]1)N1CCN(S(=O)(=O)c2ccc(Cl)cc2)CC1`, 1.76%; under `O=C(Nc1ccc(F)c(Cl)c1)NC1CCN(c2ccnc3cc(Cl)ccc23)C1` (centres undefined), 8.81%.

Consider `CSC1=NC(=Nc2c(C)cccc2C)C2(CCCCC2)N1c1ccccc1Cl`, for which the inhibition is -2.07%. As for `CC1CCN(c2nc(C(=O)NCCc3ccc(Cl)c(Cl)c3)c(C(C)C)s2)CC1`, the inhibition was 2.67%.

In the case of `NC1CCN(Cc2ccc(-c3ccc(-c4nc5cc(F)ccc5[nH]4)s3)cc2)C1` (centres undefined), the inhibition was determined as 5.81%. As for `Nc1cc(C(F)(F)F)ccc1Cl`, the figure is -2.26%. Under `O=C(NCCCCNCC(Cc1cccc(O)c1)c1ccccc1)c1ccc(NC(=O)c2ccc(Cl)cc2)cc1` (centres undefined) stands -1.18%; under `CC(=O)Nc1cccc(C(=O)Nc2ccc(-c3ccc(-c4nc5cccc(C)c5[nH]4)s3)cc2)c1`, 0.04%. As for `CCN(CC)CCCNc1ncc2c(-c3ccc(NC(=O)Nc4cc(C(F)(F)F)ccc4F)cc3)nn(C)c2n1`, the figure is 4.62%; as for `Nc1ncc(Cc2cc(Cl)c(N)c3ncccc23)c(N)n1`, 2.91%. Consider `Cc1nc(NCc2ccccc2)cc(NCC(O)c2ccc(O)cc2)n1` (centres undefined), for which the inhibition is 7.2%.

As for `CCOc1ccc2c(c1)OC(c1ccccc1)(C(F)(F)F)NC2=O` (centres undefined), the inhibition came to 1.65%. Under `Fc1cccc(COc2ccc(Nc3ncnc4sc(C#C[C@H]5CC[C@H](CN6CCOCC6)N5)cc34)cc2Cl)c1` stands -0.26%; under `O=C(Nc1ccc2nc3n(c(=O)c2c1)CCCCC3)C(=O)N1CCC(Cc2ccccc2)CC1`, -0.44%; under `Clc1ccc2c(N3CCN(CCN4CCN(c5ccnc6cc(Cl)ccc56)CC4)CC3)ccnc2c1`, 0.08%.

For `CCN(CC)CCCC(C)Nc1nc(C=Cc2ccc(Br)cc2)nc2cc(Cl)ccc12` (centres undefined), the inhibition is 10.2%. Consider `CC(C)Oc1cc(-c2ccc(S(C)(=O)=O)cc2)nc(N(Cc2cccc(F)c2F)Cc2cccc(F)c2F)n1`, for which the inhibition was -2.49%. On to `CC(CN(C)C)C(=O)Nc1cccc(-c2ccc(-c3nc4cc(F)ccc4[nH]3)s2)c1` (centres undefined), for which the inhibition stood at 4.47%. As for `O=C(Nc1ccc(N2CCC(Nc3ccccn3)CC2)cc1)c1cnc(Cl)c(Cl)c1`, the figure is 4.85%; as for `c1cc(CNCCc2ccncc2)cc(-c2ccc(-c3nc4ccccc4[nH]3)cc2)c1`, 0.79%; as for `Cc1n[nH]c2ccc(-c3cc(OC[C@@H](N)Cc4ccccc4)cnc3-c3cc4ccccc4s3)cc12`, 2.02%. `O=C(Nc1ccc2c(c1)OCO2)NC1CCN(c2ccnc(Nc3ccc(F)cc3)n2)C1` (centres undefined): the inhibition was 3.79%. Regarding `Cc1cc(O)nc(NC(=N)NOCc2ccccc2)n1`, the inhibition came to 1.07%. On to `CCCCCCn1c2c(c(=N)c3c1CCC3)CCCC2`, for which the inhibition stood at 66.2%. With `CN(C)Cc1c(O)ccc2[nH]c(-c3ccc(OC(F)(F)F)cc3)nc12`, the inhibition was 2.9%.

As to `COc1ccc2c(=NN=Cc3cccc(F)c3)cc(C)[nH]c2c1`, the inhibition is 1.95%. Turning to `O=C(Nc1ccc(S(=O)(=O)N2CCCCC2)cc1)c1cc(-c2ccccc2O)n[nH]1`, the inhibition stood at 10.8%.

Source of the values: ChEMBL document CHEMBL3433997, “St. Jude Leishmania screening dataset” (2016).
